# This is a sample that favours compounds with a hit; in the whole collection about 1.7% have one here.
# FGF22 binding = binders of human FGF22 protein, primary screen, FGF22 synaptogenesis inhibitor project, biophysical, thermal shift, single point | activity (Tm shift, normalised), % at 9.99 µM | 1.5% of 340,000 active | Fibroblast growth factor 22 (Homo sapiens), Q9HCT0 | recombinant FGF22 thermal shift, SYPRO orange fluorescence; percent of sucrose octasulfate shift, DMSO zero;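 active = mean Tm shift, scaled 0 neutral to 100 positive control, at about 1.3% or above, every replicate too, limit read from the data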
# Target sequence (Q9HCT0 whole entry, looked up): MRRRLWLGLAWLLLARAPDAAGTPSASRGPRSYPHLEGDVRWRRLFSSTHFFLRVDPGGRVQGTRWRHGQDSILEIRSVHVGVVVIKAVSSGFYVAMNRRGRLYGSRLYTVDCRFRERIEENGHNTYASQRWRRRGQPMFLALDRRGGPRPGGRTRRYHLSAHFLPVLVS
# Vif inh = HIV Vif self-association inhibitors, primary screen, imaging, HEK293T, single point. HEK293T cells, Vif self-association by quenched fluorescence, 24 h. inhibition, % at 7.49 µM. 0.35% of 340,000 active; in the data active = inhibition above about 50%, passing the limit was not always enough
# F508del corr = F508del CFTR correction, initial screen, CFBE line, single point; CFBE cells, YFP halide quenching; stimulated with forskolin plus potentiator P3; % fluorescence drop versus neutral controls; activity (quench increase), % at 7.58 µM; 0.36% of 350,000 active; AID 720511, 2013;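 active = mean added fluorescence quench of at least 8% versus neutral control, with both replicates also reaching 8%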;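 also: cells transiently co-express mutant CFTR-F508del with the halide-sensitive YFP; corrector assay measuring rescue of mutant channel to the surface after 24 h compound exposure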
# * hit, by the source's call; ? = inconclusive; . = no result given.
SMILES,FGF22 binding,Vif inh,F508del corr
O=C(C[C@@H]1C=C[C@@H](NC(=O)C2CCOCC2)[C@@H](CO)O1)NCc1ccncc1,0,.,0
O=C(Nc1ccc(S(=O)(=O)Nc2ccccn2)cc1)c1cccc(Cl)c1,0,?,1
CCN(CC(=O)Nc1c(F)cccc1F)C(=O)CCc1ccc(OC)cc1,44*,-5,-1
CCOC(=O)c1ccc(NC(=O)N2CCN(C(=O)C3CCCO3)CC2)cc1 (stereo not drawn),43*,2,0
Cc1cc(C)c(C#N)c(SCc2nc3ccccc3c(=O)[nH]2)n1,0,1,-1
NNC(=O)c1sc(-c2ccc(Cl)cc2)cc1N,44*,14,4
C[C@@H]1CN([C@H](C)CO)C(=O)CCCn2nncc2CO[C@@H]1CN(C)S(=O)(=O)c1ccc(F)cc1,0,4,1
CCN(CC(=O)Nc1c(F)cccc1F)C(=O)CCCOc1ccc(OC)cc1,0,12,-3
COc1ccc(CC2(CO)CCN(Cc3cnc(-c4ccccc4C)nc3)CC2)cc1,44*,-1,3
CC(=O)Nc1ccc(NC(=O)CSc2nnc(NC(=O)c3ccccc3F)s2)cc1,1.9*,3,3
Cc1cc(C)n2nc(SCC(=O)N(Cc3ccccc3)C3CCS(=O)(=O)C3)nc2n1 (stereo not drawn),43*,-9,2
Cc1c(NC(=O)c2ccc(S(=O)(=O)N(C)C)cc2)cccc1-n1cnnn1,0,11,1
C[C@H](CO)N1C[C@H](C)[C@@H](CN(C)Cc2ccc(C(=O)O)cc2)Oc2ccc(NC(=O)CCN3CCOCC3)cc2CC1=O,0,.,3
COc1ccc(C)cc1NC(=O)NCc1ccco1,0,-15,-1
COc1ccc2c3c([nH]c2c1)[C@@H](CO)N(S(=O)(=O)c1cn(C)cn1)CC31CCN(CC2CCCCC2)CC1,.,.,8.6*
O=C(COC(=O)/C=C/c1ccccc1Cl)NC(=O)NCc1ccccc1,0,9,8.9*
O=C(NCC[C@H]1CC[C@H](NC(=O)c2ccccc2F)[C@H](CO)O1)c1ccc2c(c1)OCO2,0,.,-5
O=C(NC[C@H]1[C@@H](c2ccccc2)[C@H](CO)N1C(=O)C1CCC1)NC1CCCC1,.,.,1
C[C@@H]1CN([C@@H](C)CO)C(=O)CCCn2cc(nn2)CO[C@@H]1CN(C)Cc1ccc2c(c1)OCCN2C,0,.,-3
Cc1ccc(-c2ccc3c(c2)O[C@H](CN(C)C(=O)Nc2ccc(F)cc2)[C@H](C)CN([C@H](C)CO)S3(=O)=O)cc1,0,.,1
O=C1c2cccc3c(N4CCCCC4)ccc(c23)C(=O)N1c1ccccc1O,0,-1,6
C[C@@H]1CN([C@@H](C)CO)C(=O)c2cc(-c3ccc(F)cc3)cnc2O[C@H]1CN(C)CC1CCCC1,0,.,0
O=C(COC(=O)c1cc(S(=O)(=O)N2CCOCC2)ccc1Cl)c1ccc[nH]1,0,8,2
O=C1CN(Cc2ccccc2)C[C@H]2[C@@H](c3ccc(-c4cccnc4)cc3)[C@H](CO)N12,.,.,-2
CC1CCCCN1c1cc(C#N)c(C#N)cc1[N+](=O)[O-] (stereo not drawn),.,2,.
SMILES,FGF22 binding,Vif inh,F508del corr
Cc1ccc(NC(=S)NC2CCCCC2)cc1S(=O)(=O)N(C)C,2.7*,0,1
C[C@@H]1CN([C@@H](C)CO)C(=O)Cc2cc(NC(=O)c3ccncc3)ccc2O[C@H]1CN(C)Cc1ccc(Oc2ccccc2)cc1,0,.,4
C[C@H](CO)N1C[C@H](C)[C@@H](CN(C)CC2CCCC2)Oc2cc(C3=CCCCC3)ccc2S1(=O)=O,0,.,-2
CCC(=O)N1CC2(C1)[C@H](c1ccc(-c3ccccc3)cc1)[C@H](CO)N2S(C)(=O)=O,0,.,1
O=C(C[C@@H]1C[C@H]2c3cc(NS(=O)(=O)c4ccccc4)ccc3O[C@H]2[C@H](CO)O1)NCC(F)(F)F,1,.,0
Cc1cc2oc(C(=O)Nc3ccc(S(N)(=O)=O)cc3)c(C)c2cc1Cl,43*,-5,3
COc1ccc(C(=O)Nc2ccc3c(c2)C(=O)N(C)C[C@H](OC)[C@H](C)CN(C(C)=O)[C@H](C)CO3)cc1,0,.,-2
COc1ccccc1N1CCN(C(=O)Nc2ccc([N+](=O)[O-])cc2)CC1,0,.,2
CCc1ccc(S(=O)(=O)Nc2ccc(-c3ccc4nnc(C)n4n3)cc2)s1,0,70*,1
O=C(O)[C@@H]1[C@@H](CO)[C@@H]2Cn3c(ccc(-c4ccc(F)cc4)c3=O)[C@@H]2N1CCc1ccccc1,0,.,.
CN(C)CCNc1c2c(nc3ccccc13)CCC2,0,-1,6
